Compounds with a hit are over-represented: about 2.1% of the library has one in this group of screens.
PABP polyA inh: PABP-poly(A) binding inhibition. P11940. PABP-poly(A) RNA binding, fluorescence polarization. inhibition, % at 35 µM. hit rate 1% among 290,000. AID 2014;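 note: calls also rest on retests at 20 µM and on dose response follow-up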
Target sequence (P11940 whole entry, looked up): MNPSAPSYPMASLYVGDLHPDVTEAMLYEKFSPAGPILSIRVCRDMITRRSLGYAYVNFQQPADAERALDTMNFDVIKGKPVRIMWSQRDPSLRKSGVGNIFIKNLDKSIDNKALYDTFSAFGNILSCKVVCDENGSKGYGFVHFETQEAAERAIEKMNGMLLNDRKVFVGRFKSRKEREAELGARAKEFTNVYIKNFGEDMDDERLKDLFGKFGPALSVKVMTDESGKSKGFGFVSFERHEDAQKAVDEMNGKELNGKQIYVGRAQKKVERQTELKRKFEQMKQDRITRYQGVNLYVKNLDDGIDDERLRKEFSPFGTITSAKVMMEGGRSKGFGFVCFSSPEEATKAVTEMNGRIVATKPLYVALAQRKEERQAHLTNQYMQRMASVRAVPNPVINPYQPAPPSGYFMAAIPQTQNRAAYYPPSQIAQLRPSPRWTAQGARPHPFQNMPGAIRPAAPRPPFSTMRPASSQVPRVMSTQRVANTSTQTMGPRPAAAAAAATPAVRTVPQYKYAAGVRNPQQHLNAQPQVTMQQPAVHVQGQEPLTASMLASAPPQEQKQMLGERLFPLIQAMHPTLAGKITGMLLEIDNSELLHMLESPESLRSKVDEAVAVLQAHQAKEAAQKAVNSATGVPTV
MLLE-PAM2 inh: blocks PAM2 peptide binding to the PABP1 MLLE domain. hit rate 0.36% among 360,000. inhibition, % at 20 µM. P11940. AID 588489. GST-MLLE / FITC-PAM2 fluorescence polarization; in the data active = inhibition above about 35%, passing the limit was not always enough;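 note: plate controls were DMSO wells with GST-MLLE for no effect and wells lacking GST-MLLE protein for full effect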
CendR NRP1 mod: modulators of CendR peptide binding to human neuropilin-1. O14786. inhibition, % at 25 µM. FAM-RPARPAR peptide binding to NRP-1, fluorescence polarization. hit rate 0.85% among 360,000. AID 602438;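 active = inhibition or corrected inhibition above about 18%, plus a signal ratio from 0.5 to 1.5, limit read from the data, passing the limit was not always enough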
eIF4H inh: inhibitors of RNA binding by human eIF4H. eIF4H fluorescence polarization binding assay. inhibition, % at 35 µM. hit rate 0.94% among 290,000. AID 2012;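 note: calls also rest on retests at 20 µM and on dose response follow-up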
An asterisk follows results filed as active; u = inconclusive; x = no result shown; + = active, no number. Unless noted, the rule behind the calls is not given here.

SMILES | PABP polyA inh | MLLE-PAM2 inh | CendR NRP1 mod | eIF4H inh
COC(=O)[C@H](CCSC)NC(=O)c1cc2c(cn1)[nH]c1ccccc12 | -1.4 | -17.6 | 11.4 | -9.2
O=C1N=c2ccccc2=C1c1sc(Nc2ccc(O)cc2)nc1O | 31.8 | 17.9 | 8.1 | u
CCOc1ccc(S(=O)(=O)Nc2ccc(C(=O)N/N=C/c3c(C)nn(-c4ccccc4)c3N3CCCC3)cc2)cc1 | 61.6 | -3.4 | 20.6* | -5.3
CCOCCn1c(C)c(C(=O)OCC)c2cc(O)c3ccccc3c21 | x | 2.5 | -4.4 | x
CC(Oc1ccc2ccccc2c1)C(=O)N/N=C/c1cccnc1 (stereo not drawn) | 0.1 | -3.9 | 10.9 | -5.0
CCCC(CNC(C)=O)(C1=CCCCC1)c1ccccc1 (stereo not drawn) | x | 1.8 | -0.9 | x
Cn1nccc1C(=O)N1CCCC(Nc2ccc(F)cc2)C1 (stereo not drawn) | 0.3 | -8.4 | -1.3 | -7.0
CCn1c(SCC(=O)Nc2cc(Cl)ccc2OC)nnc1C1CC1 | 2.3 | -12.8 | 4.5 | 7.2
O=C(CSc1ncnc2ccccc12)NCc1ccco1 | 7.2 | 43.8* | -9.9 | 11.9
CCc1ccccc1N(C(C)=O)c1nc(CCl)cs1 | 71.2 | 22.6 | -3.4 | +
Cc1ccc(S(=O)(=O)N2CCCC2CNC(=O)C(=O)Nc2ccc(F)cc2F)cc1 (stereo not drawn) | x | 2.3 | -18.5 | x
COc1ccc(Cl)cc1C(=O)NNC(=O)CSc1nncn1C | x | -8.2 | 0.7 | x
Cc1ccc(NC(=O)CN2C(=O)N/C(=C/c3cc(C)n(-c4cccc(C(=O)O)c4)c3C)C2=O)cc1 | 26.5* | 17.7 | -84.5 | 86.2*
NC(=O)c1c(NC(=O)C(=O)N2CCOCC2)sc2c1CCC2 | 8.2 | 11.7 | -129.7 | -9.8
Cc1ccc(NC(=O)CN2C(=O)N/C(=C\c3cccn3-c3cccc(C(=O)O)c3)C2=O)cc1 | 1.5* | 2.3 | -39.4 | 99.0*
COC(=O)C[C@H]1c2cc(F)ccc2S(=O)(=O)N1C(C)C | x | -0.1 | 25.6* | x
COC(=O)C(C)(C)c1cccnc1C#N | x | -1.2 | 2.2 | x
COc1ccc(-c2nnc(NC(=O)c3cccs3)s2)c(OC)c1 | 1.1 | -0.1 | 0.5 | 54.7*
CCn1cc(/C=C(\NC(=O)c2cc(OC)c(OC)c(OC)c2)C(=O)N2CCOCC2)c2ccccc21 | x | 6.6 | -12.4 | x
CC(Nc1nc(-c2ccc(F)cc2)cs1)c1nc2cc(Cl)c(Cl)cc2n1CCOCCO (stereo not drawn) | x | -88.9 | -7.1 | x
COc1cc(CN2CCN(CCCc3ccccc3)C(CCO)C2)cc(OC)c1O (stereo not drawn) | 3.5 | 34.5 | 10.5 | 13.0
O=C1NC(=O)[C@@H]2C3c4ccccc4C=CN3[C@H](C(=O)c3cccs3)[C@H]12 (stereo partly drawn) | 126.3* | x | x | 125.6*
Cc1nc2ccccn2c1/C(O)=C1\C(=O)C(=O)N(CCN2CCOCC2)C1c1ccncc1 (stereo not drawn) | 10.2 | 28.2 | 7.4 | 12.0
CCCCCn1c(N)c(-c2nc3ccccc3o2)c2c([N+](=O)[O-])nn(CC)c(=O)c21 | -5.4 | -0.9 | -5.4 | 38.0
CCCCn1c2ccc(F)cc2c2nnc(SCCN3CCOCC3)nc21 | 8.3 | 45.1* | 5.6 | -7.3
SMILES | PABP polyA inh | MLLE-PAM2 inh | CendR NRP1 mod | eIF4H inh
O=C(N/N=C/c1ccco1)c1cc(-c2ccc(Br)s2)[nH]n1 | 22.6 | -5.4 | 3.6 | 7.9
O=C(COc1ccccc1F)Nc1cc(S(=O)(=O)Nc2cccc(Cl)c2)ccc1O | x | 33.5 | 25.0* | x
CCc1nnc(SCc2ccc(C(=O)OC)o2)n1N | -3.0 | 13.5 | 38.2* | -12.3
O=C(CSc1nncc2ccccc12)N1CCOCC1 | 16.6 | 41.8* | -3.1 | -5.8
O=C(NC(=S)N1CCCC1)c1ccc(Cl)cc1 | -5.9 | -5.8 | 29.9* | 2.8
COC(=O)c1cn(C(=O)c2ccc(Br)o2)c2ccccc12 | 4.4 | 15.5 | 25.2* | 2.5
CCCCN(C)C(=O)C1CCN(Cc2cccc(OCc3ccccc3)c2)CC1 | 4.1 | -1.2 | 4.7 | 7.3
CCCOc1ccc(C2C(C(=O)OC)=CN(CCOC)C=C2C(=O)OC)cc1 | 23.0 | 5.2 | 27.9* | 1.2
CCOc1cc(CNS(=O)(=O)c2cn(C)cn2)cc(OCC)c1OCC | -4.9 | 5.7 | 21.5* | -8.8
C[C@H](NC(=O)C1CCN(S(=O)(=O)c2ccccc2)CC1)C(=O)NCc1ccc(Cl)cc1Cl | -8.8 | -9.7 | 14.8 | -1.9
Cn1cc(C(=O)N/N=C/c2ccc3c(c2)OCO3)c2ccccc21 | 2.5 | 9.0 | -1.5 | -1.2
COc1ccc(S(=O)(=O)N(C)[C@H]2C[C@H]3c4cc(Oc5ccccc5C)ccc4CCN3C(=O)[C@H]2[C@H](C)O)cc1 | x | -8.2 | 0.9 | x
O=C1C=C(O)c2c(O)cccc2C1=O | 23.3 | x | x | 13.6
Cc1ccc(-n2c(-c3cc(-c4ccco4)[nH]n3)n[nH]c2=S)c(Br)c1 | 45.0* | -75.5 | -4.5 | u
CCC(C)[C@H](NC(=O)Nc1ccccc1F)C(=O)OC (stereo partly drawn) | 1.8 | -5.0 | 21.8* | -8.3
Oc1c(C(c2ccccn2)N2CCC(Cc3ccccc3)CC2)cc(Cl)c2cccnc12 (stereo not drawn) | -14.7 | x | x | 18.9
COC(=O)[C@H](C)NC(=O)Nc1ccccc1F | -0.3 | 3.1 | 1.4 | -8.1
Cc1ccc(C2CC(c3ccc(Cl)cc3)=NNC2=O)cc1 (stereo not drawn) | -7.9 | 13.2 | -11.3 | -1.8
COc1ccc([C@H]2CC(=O)C=C(c3ccccc3C(F)(F)F)C2)cc1 | x | 5.6 | 28.7* | x
Cc1ccc(S(=O)(=O)N2C[C@@H]3[C@H]4CC[C@H](C4)[C@@H]3[C@@H](C)[C@H]2C#N)cc1 | x | -12.5 | 8.0 | x
Cc1cccc(OCC(=O)Nc2ccc3c(C)cc(=O)oc3c2)c1 | 13.5* | -21.2 | -1.9 | 78.2*
CC1=NN(c2ccc(C(=O)O)c(N)c2)C(=O)C1 | 8.3 | -0.7 | -12.2 | 98.5*
CN(Cc1nc2ccccc2c(=O)[nH]1)C(=O)COc1ccccc1Cc1ccccc1 | x | 6.5 | 30.8* | x
O=C(COc1ccc(Cl)cc1Cl)Nc1ccccn1 | -4.0 | -1.6 | -4.5 | -9.8
Cc1ccc(S(=O)(=O)N2CCN(C(=O)NCc3ccc(C(=O)O)cc3)CC2)cc1 | 6.7 | -4.8 | 0.8 | 5.7
SMILES | PABP polyA inh | MLLE-PAM2 inh | CendR NRP1 mod | eIF4H inh
O=C(COC(=O)c1cccnc1Cl)NC1CCCCC1 | x | -2.1 | -0.2 | x
Cc1cc(C)cc(N(CCC#N)C(=O)CSc2nc3ccccc3c(=O)[nH]2)c1 | x | -14.8 | 7.9 | x
C=CCn1c(-c2cccc(OC)c2OC)n[nH]c1=S | u | -23.4 | -9.0 | -0.2
Cc1cc(C)c(NC(=O)NC(=O)c2ccc(F)cc2)c(C)n1 | 60.2* | 3.8 | -12.2 | 76.5*
CCOc1ccc(C(=O)NNC(=O)C2CC(=O)N(c3ccc(C)cc3)C2)cc1 (stereo not drawn) | x | -1.1 | 3.4 | x
COC(=O)C[C@H]1c2cc(C(F)(F)F)ccc2S(=O)(=O)N1C1CCCC1 | x | -3.3 | 24.1* | x
CNC(=S)N/N=C(\C)c1cccc([N+](=O)[O-])c1 | 120.4 | 18.9 | 10.2 | +
CC(C)n1c(SCC(=O)N2CCN(C)CC2)nc2c1c(=O)n(C)c(=O)n2C | 0.1 | -2.2 | 6.6 | -0.5
O=c1cc(CO)oc(C(Nc2ccccn2)c2ccsc2)c1O (stereo not drawn) | 47.5* | x | x | 71.4*
